Source: PubChem BioAssay
A selection: hits, their analogues and other compounds. The true share with any hit is near 11%.
Tau fibril ThT: blocks human tau fibril formation measured by thioflavin T. P10636. recombinant tau K18 P301L, heparin-induced fibrillization, ThT fluorescence. Potency, µM (highest dose often 57.4 µM), most hits filed as inhibitors. hit rate 2.1% among 270,000. AID 1460; also: nearly all actives have a fitted effect of over 55% in size
Target sequence (P10636 561-689 P618L limits assumed): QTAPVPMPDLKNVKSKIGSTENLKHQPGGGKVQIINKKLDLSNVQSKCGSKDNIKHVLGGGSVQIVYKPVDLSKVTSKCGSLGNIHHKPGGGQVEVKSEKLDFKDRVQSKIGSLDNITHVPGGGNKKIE
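Heparin-induced fibrillization of the P301L-mutant K18 repeat-domain fragment of human tau was followed by ThT binding in quantitative high-throughput format.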
Tau fluor counter: counter-screen for tau fibril formation inhibitors. tau K18 P301L Alexa594 fluorescence, heparin fibrillization. Potency, µM (series often up to 57.7 µM). hit rate 0.93% among 280,000. AID 1463; also: nearly all actives have a fitted effect of over 55% in size
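Human tau K18 P301L (15 uM unlabeled, 0.24 uM Alexa 594-labeled) in 100 mM sodium acetate pH 7 with 20 uM heparin, 6 hr at 37 C. ThT 30 uM added, 1 hr ambient; Alexa 594 FP and total fluorescence read at 555/632 nm.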
G9a block: inhibitors of human histone lysine methyltransferase G9a; G9a H3K9 monomethylation, AlphaScreen, 2 h; Potency, µM (series often up to 102 µM), most hits filed as inhibitors; hit rate 8.8% among 350,000; also: nearly all actives have a fitted effect of over 75% in size
Target sequence (Q96KQ7 913-1193 limits assumed): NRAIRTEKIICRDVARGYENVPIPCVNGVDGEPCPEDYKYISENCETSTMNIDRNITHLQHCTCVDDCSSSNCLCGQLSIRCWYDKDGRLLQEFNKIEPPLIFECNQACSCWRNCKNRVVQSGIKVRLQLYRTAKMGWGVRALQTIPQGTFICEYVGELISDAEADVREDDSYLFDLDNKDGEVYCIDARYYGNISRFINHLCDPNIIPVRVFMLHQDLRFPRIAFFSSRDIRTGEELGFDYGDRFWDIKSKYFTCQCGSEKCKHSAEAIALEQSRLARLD
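AlphaScreen detection with an anti-monomethyl H3K9 antibody quantified product after a 2 h room-temperature reaction containing 500 nM biotinylated H3K9 peptide, 20 µM SAM and 20 nM enzyme, which had been preincubated 15 min with compound.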
FBPA coupling cs: inhibits coupling enzyme system, counter-screen for aldolase hits. AID 2472. hit rate 0.67% among 290,000. activity change, negative = inhibition, % at 58.2 µM, hits read low. coupling enzyme system counterscreen, AmpLite Red fluorescence; in the data active = activity change below about -30%
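Coupling enzymes only (glyceraldehyde-3-phosphate) + compound, at 57.5 uM final, 10 min RT; add substrate/coupling/AmpLite Red mix, 20 min RT; fluorescence ex 525/em 598 nm. Actives flag coupling-system interference.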
Tau fibril FP: inhibitors of human tau fibril formation; P10636; K18 P301L tau heparin fibrillization, Alexa594 FP, 6 h; Potency, µM (doses to about 57.7 µM), hits mostly inhibitors; hit rate 0.39% among 280,000; AID 1468; also: nearly all actives have a fitted effect of over 55% in size
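Compound effects on tau fibrillization are measured by Alexa 594 fluorescence polarization (ex 555, em 632 nm). K18 P301L tau is used at 15 uM with 0.24 uM labeled tracer, and 20 uM heparin induces aggregation over 6 hr at 37 C.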
Sfp inh: inhibitors of Bacillus subtilis Sfp phosphopantetheinyl transferase. Q9F4F7. Biochemical Sfp PPTase activity, qHTS. Potency, µM, actives largely listed as inhibitors. hit rate 3.5% among 310,000. AID 1490;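 also: the enzyme is Sfp with the accession as filed and its product quenches rhodamine fluorescence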
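Compounds were incubated with enzyme (final 15 nM) for 15 min at room temperature before substrate addition started the reaction. Fluorescence at 525 nm excitation, 598 nm emission was recorded immediately and after 30 minutes.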
Large screens that a line does not name were inactive. Unless noted, calls follow the shape of the dose curve; as a rule, active = well fitted curve in the direction sought with a large enough effect; inconclusive = small, poorly fitted or top-dose-only effect, or another doubt; inactive = no such curve, though single readings can be large; an effect the other way counts as inactive or inconclusive.

COC(=O)C1Cc2c([nH]c3ccccc23)C2(CCN(Cc3ccccc3)CC2)N1 (stereo not given)	G9a block 45µM (no result: Tau fibril ThT, Tau fluor counter, Tau fibril FP)
COc1ccccc1C(=O)NNc1ncc(C)s1	G9a block 40µM, Sfp inh 40µM (no result: Tau fibril ThT, Tau fluor counter, Tau fibril FP)
CCCCn1c(NC(=O)c2ccccc2Cl)c(C#N)c2nc3ccccc3nc21	Tau fibril ThT inconclusive
O=C(N/N=C/c1ccco1)C1CC1(c1ccccc1)c1ccccc1 (stereo not given)	G9a block 40µM
CCOC(=O)CSc1nc2c(c(=O)[nH]c(=O)n2C)n1Cc1ccccc1	none (no result: Tau fibril ThT, Tau fluor counter, Tau fibril FP)
COc1ccc(/C=N/Nc2nc3ccccc3[nH]2)c(OC)c1OC	Tau fibril ThT inconclusive, Tau fluor counter inconclusive (no result: G9a block)
COc1ccc(-c2csc(NC(=O)CSc3ccc(Br)cc3)n2)c(OC)c1	G9a block 25µM
CCCn1cnc2cc(NCc3cccc(OC)c3)ccc21	none
CCC1Oc2ccc(C)cc2N(CC(=O)NC2CCCCC2)C1=O (stereo not given)	none (no result: Tau fibril ThT, Tau fluor counter, Tau fibril FP)
CC(C)(C)c1ccc(OCCCNCc2ccccc2)cc1	G9a block 10µM
CC(=O)c1cc(-c2ccc(F)cc2)n(CCC(=O)NCc2ccc(C)cc2)c1C	none (no result: FBPA coupling cs, Sfp inh)
COc1ccc(NC(=O)/C=C/c2ccc(Br)o2)cn1	Tau fibril ThT inconclusive, G9a block inconclusive, Sfp inh 25µM
CCNc1ncc2nc(CCc3ccccc3)c(=O)n(C)c2n1	none (no result: Tau fibril ThT, Tau fluor counter, Tau fibril FP)
CC(=O)CC1(OC(C)=O)C(=O)N(C)c2ccccc21 (stereo not given)	Tau fibril ThT inconclusive
COc1ccc2c(c1)c1c(c(=O)n(-c3ccc(C)cc3)c(=O)n1CC(=O)NCc1ccc(C)cc1)n2C	none (no result: FBPA coupling cs, Sfp inh)
CCOC(=O)Cc1csc(NC(=O)NC2(C(F)(F)F)Oc3ccccc3O2)n1	Tau fibril ThT inconclusive, Tau fluor counter inconclusive, G9a block 8.9µM, Tau fibril FP inconclusive, Sfp inh 45µM
Cc1noc(C)c1CSc1ccc2ccccc2n1	Sfp inh 79µM
O=C(/C=C/Nc1ccc(F)c(F)c1)c1ccc(Br)cc1	Tau fibril ThT inconclusive
[O-]/[N+](=C/c1ccco1)c1ccccc1	none (no result: Tau fibril ThT, Tau fluor counter, Tau fibril FP)
Cc1ccc(Cn2c(CCCO)nc3ccccc32)cc1	none (no result: Tau fibril ThT, Tau fluor counter, Tau fibril FP)
Cc1ccc(C2c3c(oc4ccc(Cl)cc4c3=O)C(=O)N2CCCN2CCOCC2)o1 (stereo not given)	G9a block inconclusive
Cc1occc1C(=O)n1nnc2ccccc21	Tau fibril ThT inconclusive, G9a block inconclusive, Sfp inh 31.6µM
Cc1ccc2c(=O)cc(C(=O)Nc3sc4c(c3C(=O)NCc3ccco3)CCCC4)oc2c1C	none (no result: FBPA coupling cs, Sfp inh)
Cc1ccc(S(=O)(=O)N2CCC(c3nnc(SCCN4CCCC4)n3C)CC2)cc1	none (no result: Tau fibril ThT, Tau fluor counter, Tau fibril FP)
CN1CCN(c2ncc3nc(-c4ccccc4)c(=O)n(Cc4ccc(F)cc4)c3n2)CC1	none (no result: Tau fibril ThT, Tau fluor counter, Tau fibril FP)
O=C1c2ccccc2N2C(=O)c3ccccc3C2N1Cc1ccco1 (stereo not given)	G9a block inconclusive, Sfp inh 50µM
CCCOc1ccc(C2C(C(=O)/C=C/c3ccco3)=C(O)C(=O)N2CCN2CCOCC2)cc1OC (stereo not given)	Tau fibril ThT inconclusive, Tau fluor counter inconclusive, G9a block 44.7µM, FBPA coupling cs -38.2, Sfp inh 44.7µM
CC(C)Oc1ccc(CNC(=O)c2ccc3c(c2)nc2n3CCOC2)cc1	Tau fibril ThT inconclusive (no result: FBPA coupling cs, Sfp inh)
O=C(CSc1ncc(-c2ccccc2)n1-c1ccccc1)NCc1ccco1	Tau fibril ThT inconclusive, G9a block 13µM
CS(=O)(=O)N(CC(=O)NCCc1ccccc1)c1cc(C(F)(F)F)ccc1Cl	none (no result: FBPA coupling cs, Sfp inh)
C=CCNC(=S)/N=c1/ccccn1C	G9a block 35µM
O=C(N/N=C/c1ccccn1)c1ccc(Cl)cc1	G9a block inconclusive, Sfp inh 31.6µM (no result: Tau fibril ThT, Tau fluor counter, Tau fibril FP)
O=C(Nc1ccc(N2CCCC2)c(Cl)c1)c1ccc(Br)o1	Tau fibril ThT inconclusive, Tau fluor counter inconclusive, G9a block 14.1µM, Tau fibril FP inconclusive, Sfp inh 79.4µM
CCOC(=O)Cc1ccc(NC(=O)N2CCc3c(sc4c3CCCC4)C2c2ccc(F)cc2)cc1 (stereo not given)	none (no result: FBPA coupling cs, Sfp inh)
COc1ccccc1N1CCN(C(=O)c2cc(CC(C)C)on2)CC1	none (no result: FBPA coupling cs, Sfp inh)
CCSc1nnc(NC(=O)c2nc3nc(C)cc(C)n3n2)s1	Sfp inh inconclusive
